# Measurements taken from PubChem BioAssay (EPA / NIEHS).
# “And” between values parts separate entries of the source, which are not always exact repeats. Equal values may be shown once. The source made the active and inactive calls. How the source made its calls: active means hit-call score of the fitted dose curve at least 0.9, where 1 is the maximum; inactive means score below 0.9.
# Read-out: CYP2E1 (gene 1571)
# Experiment: LTEA_HepaRG_CYP2E1: Life Technologies and Expression Analysis (LTEA) Assay for CYP2E1 using HepaRG (AID 2283485)
# Settings: mRNA level, 48 h; actives raise or lower the signal
# Description: LTEA_HepaRG is a cell based, multiplexed-readout assay that uses HepaRG, a human liver cell line, with measurements taken at 48 hours after chemical dosing on a 96-well plate.LTEA_HepaRG_CYP2E1 is one of 102 assay component(s) measured in the LTEA HepaRG cell culture assay. It is a marker of NR mediated metabolism.Data from the assay component LTEA_HepaRG_CYP2E1 was analyzed into 1 endpoint. This assay endpoint, LTEA_HepaRG_CYP2E1, was analyzed with bidirectional fitting relative to DMSO as the negative control and baseline of activity. Using a type of inducible reporter, measures of mRNA induction for gain or loss-of-signal activity can be used to understand regulation of transcription factor activity. To generalize the intended target to other relatable targets, this assay endpoint is annotated to the cyp intended target family, where the subfamily is xenobiotic metabolism.
# A total of 1060 chemcials from the ToxCast library were tested in eight-point concentration-response experiments. Cell culture and cytotoxicity assays were conducted at Thermo Fisher Scientific's Custom Services facility (Madison, WI). A single lot of human HepaRG cells (Thermo Fisher Scientific, Frederick, MD) was used for the cell culture experiments. 96-well format collagen type I coated plates of human HepaRG cells were prepared using established methods. Briefly, cryopreserved HepaRG cells were thawed, plated at a density of approximately 100,000 cells/well in HepaRG Thaw, Plate, and General Purpose media (HPRG770, Thermo Fisher Scientific), and incubated for 48 hours. 0.5% DMSO was selected as vehicle control to balance the requisite need of DMSO in HepaRG cultures to maintain differentiation (for example, baseline metabolism, proportions of hepatocytes vs. cholangiocytes), while enabling further hepatic receptor pathway activation (for example, PXR and CAR) in response to chemical exposure. 48 hours after plating, the culture medium was replaced with HepaRG Serum-Free Incudtion Media. Cells were exposed to each test chemical in duplicate and maintained in CO2 incubators for another 48 hours. Chemical plates were thawed to room temperature and 200x concentrations of treatment groups were prepared. 8-point conentration-reponse curves were made with the highest exposure at 100 uM, followed by half-log dilutions, all in 0.5% DMSO. Each test plate contained variouse controls, induction positive controls (1mM phenobarbital), cytotoxicity positive controls ([…] aflatoxin B1), vehicle controls (0.5% DMSO), and total lysis controls (0.5% DMSO). Cell morphology images were taken using an Essen IncuCyte FLR automated microscope, with six 96-well plates imaged in about 24 minutes. Images were captured and exported and JPEG files. Spent culture media was transfered to black-well plates for the LDH assay, and remaining media was sorted at -80 C for later use. Cells were treated with RLT buffer and frozen until shipped for gene expression analysis. Total RNA was isolated from the cell suspension in 75 uL of Buffer RLT (Qiagen, Germantown, MD 20874) by Quintiles/Expression Analysis (Durham, NC) using a custom isolation procedure. Total RNA from each plate well was transferred to a preamplification plate. Fluidigm's 96.96 Dynamic ArrayTM (Fluidigm, Amsterdam, the Netherlands) technology was used for gene expression analyses by quantitative reverse transcription polymerase chain reaction (qRT-PCR, performed by Quintiles/Expression Analysis, Durham, NC)89. Standard TaqManTM Assays (Applied Biosystems/ThermoFisher Scientific, Foster City, CA) were used to assess the expression of 93 genes selected based on their selectivity and sensitivity to important hepatic receptors known to be modulated by environmental chemicals; importance in human hepatocyte functionality; and hepatotoxicity. […]
Compound,AC50,outcome
CC(C)(C)CC(C)(C)c1ccc(O)cc1,26.5 µM (active),–
CC(=O)[O][Hg][c]1ccccc1,13.2 µM (active),–
Cc1ccccc1N,–,inactive
NC(=O)O,–,inactive
CC(C)(C)c1cc(O)ccc1O,–,inactive
CN(C)N=O,–,inactive
O=C(Nc1ccc2[nH]ccc2c1)c1cc2cc(F)ccc2n1Cc1cccc(F)c1,21.9 µM (active),–
CCC(C)(C)c1ccc(O)c(C(C)(C)CC)c1,–,inactive
CCOP(=S)(OCC)Oc1nc(Cl)c(Cl)cc1Cl,50 µM (active),–
C=C(C)C(=O)[O][Sn]([CH2]CCC)([CH2]CCC)[CH2]CCC,–,inactive
O=[N+]([O-])c1ccc(O)c([N+](=O)[O-])c1,20.5 µM (active),–
O=C(O)C(F)(F)C(F)(F)C(F)(F)C(F)(F)C(F)(F)C(F)(F)F,–,inactive
O=c1[nH]c(=O)[nH]c(=O)[nH]1,–,inactive
Oc1cccc2cccnc12,–,inactive
CC(C)(OO)c1ccccc1,–,inactive
CCC(=O)C(CC(C)N(C)C)(c1ccccc1)c1ccccc1 (stereo not given),36.2 µM (active),–
COc1cc(-c2ccc(N)c(OC)c2)ccc1N,38.1 µM (active) and 24.1 µM (active),–
O=C(O)C(F)(F)C(F)(F)C(F)(F)C(F)(F)C(F)(F)C(F)(F)C(F)(F)C(F)(F)C(F)(F)C(F)(F)F,57 µM (active),–
CCCCCCCCc1ccc(O)cc1,–,inactive
C[C@]12CCC(=O)C[C@@H]1CC[C@@H]1[C@@H]2CC[C@]2(C)[C@@H](O)CC[C@@H]12,50 µM (active),–
CCOP(=S)(OCC)SCSP(=S)(OCC)OCC,19.2 µM (active),–
O=C1C2(Cl)C3(Cl)C4(Cl)C(Cl)(Cl)C5(Cl)C3(Cl)C1(Cl)C5(Cl)C24Cl (stereo not given),13.2 µM (active),–
ClC1(Cl)C2(Cl)C3(Cl)C4(Cl)C(Cl)(Cl)C5(Cl)C3(Cl)C1(Cl)C5(Cl)C24Cl (stereo not given),4.06 µM (active),–
C=CC(=O)OCCCCCC(C)C,–,inactive
CC(C)(c1ccccc1)c1ccc(O)c(C(C)(C)c2ccccc2)c1,62.4 µM (active),–
ClCC(Cl)CCl,–,inactive
O=C(O)C(Cl)(Cl)Cl,–,inactive
Cn1sc(Cl)cc1=O,–,inactive
CC12CC1(C)C(=O)N(c1cc(Cl)cc(Cl)c1)C2=O (stereo not given),16.6 µM (active),–
CCN1CCC2(CC1)COc1cc3c(cc12)N(C(=O)c1ccc(-c2ccc(-c4nnc(C)o4)cc2C)cc1)CC3,17.7 µM (active),–
